# Screening results from PubChem.
# GLA spleen mod: alpha-galactosidase A (human) modulation; P06280; human spleen homogenate, 4MU-alpha-Gal fluorescence, 40 min; Potency, µM (highest dose often 80 µM), without a hit: top-dose activity change, negative = inhibition, usual class: inhibitors; 240,000 compounds, 0.008% hits;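 note: potency is the fitted concentration of half-maximal effect; 0% = enzyme with vehicle and -100% = no enzyme basal signal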
#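 Human spleen homogenate (1 ug) as enzyme source, 4-methylumbelliferyl-alpha-D-galactopyranoside 1 mM final, citrate/phosphate pH 5.0 with 0.01% Tween-20. Compounds 40 min at 37C, NaOH/glycine stop; fluorescence Ex 365/Em 440, Hill-fit AC50.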
# GLA inh pH 4.5: alpha-galactosidase A (human) inhibition, pH 4.5; P06280; purified enzyme, 4-MU-alpha-Gal fluorescence, pH 4.5; activity change, negative = inhibition, % at 105 µM; 230,000 tested, under 10 active; AID 1467;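 note: 0% = full activity with enzyme and -100% = basal without enzyme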
# Target sequence (P06280 whole entry, looked up): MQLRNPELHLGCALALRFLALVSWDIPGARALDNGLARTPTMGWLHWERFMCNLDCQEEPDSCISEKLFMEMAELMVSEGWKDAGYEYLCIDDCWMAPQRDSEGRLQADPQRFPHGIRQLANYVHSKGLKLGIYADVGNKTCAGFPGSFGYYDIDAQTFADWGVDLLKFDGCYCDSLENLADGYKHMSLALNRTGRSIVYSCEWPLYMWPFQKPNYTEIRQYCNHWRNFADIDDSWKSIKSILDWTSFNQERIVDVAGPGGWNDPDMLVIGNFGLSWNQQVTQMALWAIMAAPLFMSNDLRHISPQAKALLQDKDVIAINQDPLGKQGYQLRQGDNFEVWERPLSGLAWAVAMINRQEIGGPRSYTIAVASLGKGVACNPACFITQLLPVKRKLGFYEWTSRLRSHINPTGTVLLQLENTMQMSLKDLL
# HTT cytoprotect: Huntington cell model cytoprotection by ATP luminescence; PC12 HTT-Q103 induced, cytoprotection, ATP luminescence, 40 h; 230,000 compounds, 0.14% hits; Potency, µM (doses to about 56.4 µM), for inactives: cytoprotection (ATP increase), hits mostly activators; AID 1471; note: potency is the fitted concentration of half-maximal effect; % of control where 0% means no effect; nearly all actives have a fitted effect of over 45% in size
#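 Compounds were screened for protection of PC12 cells against cell death after tebufenozide induction (100 nM final) of mutant Huntingtin exon 1 (Q103) fused to GFP.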
# HTT aggregate: mutant huntingtin aggregation inhibition; PC12 HttQ103-GFP aggregates, Acumen cytometry, 40 h; Potency, µM (highest dose often 46.1 µM), inactives show at the highest dose activity change, negative = inhibition, most hits filed as inhibitors; 220,000 compounds, 1.1% hits; note: potency is the fitted concentration of half-maximal effect; % is set by controls: 0 for no effect and ±100 for the full control effect; nearly all actives have a fitted effect of over 60% in size
#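 Steps: seed 1500 PC12 HTTQ103-GFP cells/well; add tebufenozide, 100 nM final; add compound titration; add ATPLite reagent; quantify GFP aggregates by laser scanning cytometry.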
# * hit, by the source's call; ? = inconclusive; / = no result given; [ ] = dose if it differs, or a comment. Only some compounds are listed: those with a hit (about 1.2% of all), similar ones and a draw of the others. Calls come from the whole dose curve; as a rule, active = well fitted curve in the direction sought with a large enough effect; inconclusive = small, poorly fitted or top-dose-only effect, or another doubt; inactive = no such curve, though single readings can be large; an effect the other way counts as inactive or inconclusive.
SMILES,GLA spleen mod,GLA inh pH 4.5,HTT cytoprotect,HTT aggregate
Cc1cc(C)c(O)c(-c2cc(C(=O)Nc3ccc(S(=O)(=O)N4CCOCC4)cc3)[nH]n2)c1,-3%,-14,-94%[0.074 µM],20µM*
Cc1ccc(C)c(-n2nnnc2Sc2nnnn2-c2ccccc2)c1,-4%,-1,-88%[10 µM],20µM*
O=C(O)c1ccccc1-c1oc2cc(O)ccc2c(=O)c1Oc1ccccc1,-6%,-9,-54%,/
O=c1c(Cl)cc(Cl)nn1-c1ccccc1,-2%,5,24%[10 µM],18µM*
c1csc(-c2csc3ncnc(NCCCN4CCOCC4)c23)c1,1%,-7,26%[1.9 µM],7.9µM*
Cc1cc(N2CCN(C/C=C/c3ccccc3)CC2)n2ncnc2n1,1%,-5,?,3.5µM*
CS(=O)(=O)NNC(=O)CN1C(=O)C2C3C=CC(C3)C2C1=O (configuration not stated),-3%,-1[21.1 µM],-15%,0.032µM*
Cc1cc(N2CCN(c3ccccc3)CC2)n2ncnc2n1,4%,-3,12%[10 µM],-14%[9.22 µM]
O=c1c2c(nc3c(-c4ccc(Cl)cc4)c[nH]n13)CCCC2,-1%,-3,-58%,7.1µM*
Cc1cc(/C=N/n2cnnc2)c(C)n1-c1ccc(OCc2ccc(Cl)cc2Cl)cc1,2%,1,-55%,6.3µM*
CCCCc1ccc(Nc2nc(CCC)cc(=O)[nH]2)cc1,-21%,-13,20%[1.9 µM],35µM*
CCOc1ccc(C(C)NC(=S)NC2CCCCC2)cc1OCC (configuration not stated),5%,-11,-7%,?
CCC(C)n1c(=S)[nH]c2c(sc3ccc([N+](=O)[O-])cc32)c1=O (configuration not stated),-8%,-1,18%[10 µM],10µM*
COC(=O)C1=C(C)N(Cc2ccccc2)C2=C(C(=O)c3ccccc3)C(c3ccccc3)[C@@](O)(C(=O)OC)C(=O)N2C1c1ccccc1 (some centres not stated),0%[17.5 µM],/,3%[10 µM],/
O=C(O)CC(=O)Nc1cc(Cl)ccc1O,-4%,4,3%,0%
CN(C(=O)CSc1nc2ccc(Br)cc2c(=O)n1Cc1ccco1)C1CCS(=O)(=O)C1 (configuration not stated),-2%,-7,6%[10 µM],1%[9.22 µM]
Clc1ccc(Nc2ncnc3c2cnn3-c2ccccc2)cc1,0%,5,-6%,3.5µM*
COc1ccc(CNC(=O)c2ccccc2C(=O)O)cc1,2%,-2,/,10%
Cc1ccc(C2C(C#N)=C(N)Oc3cc4c(cc32)OCO4)cc1 (configuration not stated),-4%,-5,-25%[10 µM],?
COc1ccc(/C=C2\CCc3ccccc3C2=O)cc1Cn1nc(C)cc1C,11%,5,-14%,25µM*
CO[C@H](C(=O)[C@@H](O)[C@@H](C)O)C1Cc2cc3cc(O[C@H]4C[C@@H](O[C@H]5C[C@@H](O)[C@H](O)[C@@H](C)O5)[C@@H](O)[C@@H](C)O4)c(C)c(O)c3c(O)c2C(=O)[C@H]1O[C@H]1C[C@@H](O[C@H]2C[C@@H](O[C@H]3C[C@](C)(O)[C@H](O)[C@@H](C)O3)[C@H](O)[C@@H](C)O2)[C@H](O)[C@@H](C)O1 (some centres not stated),/,/,-63%,0.22µM*
Cc1ccn2c(NCc3ccccc3)c(-c3cccs3)nc2c1,14%,7,/,/
COc1ccc(-n2c(-c3ccc(Br)cc3)c[n+]3c2CCC3)cc1,-14%,1,-21%,?
CNCC(=O)NC(CCCN=C(N)N)C(=O)NC(C(=O)NC(Cc1ccc(O)cc1)C(=O)NC(C(=O)NC(Cc1cnc[nH]1)C(=O)N1CCCC1C(=O)NC(C)C(=O)O)C(C)C)C(C)C (configuration not stated),/,/,24%,15%
C[C@@](N)(C(=O)O)[C@@H]1C[C@@H]1C(=O)O,1%,/,-25%,/
SMILES,GLA spleen mod,GLA inh pH 4.5,HTT cytoprotect,HTT aggregate
CC1COC(=O)O1 (configuration not stated),21%,/,/,/
Cc1cc(Sc2ncnc(N)c2[N+](=O)[O-])ncn1,4%,1,7%[10 µM],4.5µM*
CC1CCN(C(C(=O)Nc2ccc(C(C)C)cc2)c2ccc3c(c2)OCO3)CC1 (configuration not stated),-5%,-9,0%,20µM*
CN1CCN(c2nc3ccccc3nc2C(C#N)C(=O)OC2CCCCC2)CC1 (configuration not stated),2%,-16,-101%,13µM*
COc1ccc(-c2n[nH]c(C(F)(F)F)c2-c2cc3ccccc3o2)c(O)c1,-4%,20,12%[10 µM],3.5µM*
COC(=O)C1=C[C@@H](C(=O)OC)C2C3=C(C(=O)[C@]2(CC(C)C)NC(=O)c2ccccc2)[C@H](C)n2c(=O)n(-c4ccccc4)c(=O)n2[C@@H]3C1 (some centres not stated),13%,/,/,/
CCOC(=O)N=Nc1c(O)n(CC(=O)OC)c2ccccc12,-9%,-7,?,2%
CC(/C=N/n1c(-c2cccnc2)n[nH]c1=S)=C\c1ccccc1,0%,9,-33%,?
CCN(CC)C(=S)S,/,/,-81%,?
O=C(/C=C/C#Cc1cccc(NS(=O)(=O)c2ccccc2)c1)NO,8%,/,/,/
CCOc1nc(SCCOc2ccccc2)nc(N(C)C)n1,-4%,-9,?,0.45µM*
CCCCCCCCCCCCCCCCC(C(=O)O)C(O)(CC(=O)O)C(=O)O (configuration not stated),/,/,-30%,-5%
CN(CCO)C1=NS(=O)(=O)c2cc([N+](=O)[O-])ccc21,9%,1,-160%,6.3µM*
CC[n+]1c(/C=C2\Sc3ccccc3N2C)ccc2cccc(C)c21,-2%,-1,-88%[10 µM],1µM*
c1cc2c(cc1-c1cnc3n1CCC3)OCCO2,-11%,3,26%,25µM*
O=C(COc1ccc(Cl)cc1)Nc1ncc([N+](=O)[O-])s1,-4%,-15,-59%,13µM*
O=C(C1CCCCC1)N(CCN1CCN(c2ccccc2CO)CC1)c1ccccn1,8%,/,-38%,/
CCCCNC(=S)Nc1ccc([N+](=O)[O-])cc1,3%,-11,13%[10 µM],?
CCN(C)c1ccc(/C=N\n2nnnc2N)cc1,8%,-2,-62%,12%
CO[C@@H]1COC(=O)CCC[C@@H](C)[C@H](OC)COC(=O)[C@H](Cc2ccccc2)NC(=O)C/C=C\[C@H]1C,0%[17.5 µM],/,?,/
COC(=O)C1=COC(C)C2CN3CCc4c([nH]c5ccccc45)C3CC12 (configuration not stated),-1%,1,-16%,11µM*
CC(C)[C@H](NC(=O)[C@@H](Cc1c[nH]c2ccccc12)NC(=O)[C@H](Cc1ccc(O)cc1)NC(=O)[C@@H](N)CC(=O)O)C(=O)N[C@H](Cc1c[nH]c2ccccc12)C(=O)N[C@H](Cc1c[nH]c2ccccc12)C(=O)N[C@@H](CCCCN)C(N)=O,24%,/,/,/
COc1ccc(-c2nc3c(c4c2C[C@H](c2ccccc2)OC4)CN(S(=O)(=O)c2ccc(NC(C)=O)cc2)CC3)c(C)c1,-4%[17.5 µM],-3,-10%[10 µM],/
Cc1cc(C)c(/C=C2/C(=O)Nc3ccccc32)[nH]1,/,/,28%[1.9 µM],/
